These results are taken from the supplement of paper PMC12819154, “High-throughput peptide-centric local stability assay extends protein–ligand identification to membrane proteins, tissues and bacteria” (Nature Structural & Molecular Biology, 2025).
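Also: lysate desalted by size exclusion to strip endogenous ATP, peptide intensities built from DIA-NN precursor signals, and peptides missing any value discarded before comparison.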

Sequence of UniProt P0AEC3 (P0AEC3 whole entry): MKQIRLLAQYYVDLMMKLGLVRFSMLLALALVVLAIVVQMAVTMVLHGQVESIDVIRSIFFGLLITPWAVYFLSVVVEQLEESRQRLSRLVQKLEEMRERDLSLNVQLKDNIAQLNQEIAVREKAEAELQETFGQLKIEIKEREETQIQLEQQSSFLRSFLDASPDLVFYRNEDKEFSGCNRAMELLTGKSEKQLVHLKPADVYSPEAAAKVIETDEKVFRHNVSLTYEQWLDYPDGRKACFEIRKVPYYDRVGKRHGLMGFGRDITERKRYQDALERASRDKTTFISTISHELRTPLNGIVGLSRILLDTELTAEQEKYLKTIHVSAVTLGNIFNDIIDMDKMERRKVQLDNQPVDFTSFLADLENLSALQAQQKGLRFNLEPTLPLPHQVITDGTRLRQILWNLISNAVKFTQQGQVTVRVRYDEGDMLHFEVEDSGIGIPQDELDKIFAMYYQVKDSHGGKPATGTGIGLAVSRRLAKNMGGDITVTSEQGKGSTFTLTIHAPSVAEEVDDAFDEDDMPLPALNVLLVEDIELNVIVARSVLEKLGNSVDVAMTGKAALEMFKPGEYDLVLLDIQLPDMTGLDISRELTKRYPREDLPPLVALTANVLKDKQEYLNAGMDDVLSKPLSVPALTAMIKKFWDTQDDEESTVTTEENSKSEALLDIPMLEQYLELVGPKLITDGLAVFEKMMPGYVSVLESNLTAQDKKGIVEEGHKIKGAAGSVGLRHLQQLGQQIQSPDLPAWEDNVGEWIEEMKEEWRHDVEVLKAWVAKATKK
Sequence of UniProt P78061 (P78061 whole entry): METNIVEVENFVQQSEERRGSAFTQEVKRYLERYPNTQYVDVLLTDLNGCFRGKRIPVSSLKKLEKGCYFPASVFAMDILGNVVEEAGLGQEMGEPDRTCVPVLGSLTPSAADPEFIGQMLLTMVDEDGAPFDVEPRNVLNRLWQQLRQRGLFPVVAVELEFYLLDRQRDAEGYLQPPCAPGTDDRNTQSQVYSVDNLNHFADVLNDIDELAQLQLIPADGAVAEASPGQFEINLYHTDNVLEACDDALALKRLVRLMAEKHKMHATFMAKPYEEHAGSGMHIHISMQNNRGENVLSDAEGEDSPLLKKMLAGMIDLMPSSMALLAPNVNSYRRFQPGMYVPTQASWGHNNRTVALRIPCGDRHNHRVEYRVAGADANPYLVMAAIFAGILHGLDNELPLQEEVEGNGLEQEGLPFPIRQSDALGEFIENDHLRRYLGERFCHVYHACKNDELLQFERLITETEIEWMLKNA
Sequence of UniProt P76506 (P76506 whole entry): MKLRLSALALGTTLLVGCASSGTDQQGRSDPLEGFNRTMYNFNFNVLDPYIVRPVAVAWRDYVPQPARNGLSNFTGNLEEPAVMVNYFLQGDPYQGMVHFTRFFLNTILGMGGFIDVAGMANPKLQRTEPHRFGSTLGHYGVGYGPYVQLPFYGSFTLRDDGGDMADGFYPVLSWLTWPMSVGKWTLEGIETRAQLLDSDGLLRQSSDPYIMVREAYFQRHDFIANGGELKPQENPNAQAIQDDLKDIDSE
Sequence of UniProt P0ACU0 (P0ACU0 whole entry): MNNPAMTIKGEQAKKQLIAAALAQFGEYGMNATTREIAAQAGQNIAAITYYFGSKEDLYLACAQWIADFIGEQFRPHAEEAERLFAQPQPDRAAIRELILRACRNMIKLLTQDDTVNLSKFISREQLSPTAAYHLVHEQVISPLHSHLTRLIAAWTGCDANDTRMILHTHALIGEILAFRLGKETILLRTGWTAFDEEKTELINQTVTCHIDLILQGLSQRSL
Sequence of UniProt P15031 (P15031 whole entry): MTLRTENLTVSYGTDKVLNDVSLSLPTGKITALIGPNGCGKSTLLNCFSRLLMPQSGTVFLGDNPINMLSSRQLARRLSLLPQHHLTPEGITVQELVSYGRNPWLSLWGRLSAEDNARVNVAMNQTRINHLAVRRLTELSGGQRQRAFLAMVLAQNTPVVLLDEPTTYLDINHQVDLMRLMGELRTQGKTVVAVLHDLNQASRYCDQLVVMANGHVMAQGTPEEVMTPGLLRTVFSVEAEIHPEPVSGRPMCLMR
Sequence of UniProt P26365 (P26365 whole entry): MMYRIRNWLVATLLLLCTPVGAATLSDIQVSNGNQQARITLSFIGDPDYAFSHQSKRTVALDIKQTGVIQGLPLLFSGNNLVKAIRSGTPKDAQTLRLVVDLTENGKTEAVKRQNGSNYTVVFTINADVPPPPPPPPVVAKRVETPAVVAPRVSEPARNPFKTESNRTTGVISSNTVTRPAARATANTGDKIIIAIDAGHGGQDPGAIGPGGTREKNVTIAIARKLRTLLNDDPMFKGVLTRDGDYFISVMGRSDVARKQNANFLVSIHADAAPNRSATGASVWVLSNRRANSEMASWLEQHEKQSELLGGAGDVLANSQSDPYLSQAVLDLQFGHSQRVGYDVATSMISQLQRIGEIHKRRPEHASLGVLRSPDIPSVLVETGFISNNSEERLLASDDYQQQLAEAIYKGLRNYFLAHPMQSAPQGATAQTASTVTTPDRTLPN
Sequence of UniProt P0ADV7 (P0ADV7 whole entry): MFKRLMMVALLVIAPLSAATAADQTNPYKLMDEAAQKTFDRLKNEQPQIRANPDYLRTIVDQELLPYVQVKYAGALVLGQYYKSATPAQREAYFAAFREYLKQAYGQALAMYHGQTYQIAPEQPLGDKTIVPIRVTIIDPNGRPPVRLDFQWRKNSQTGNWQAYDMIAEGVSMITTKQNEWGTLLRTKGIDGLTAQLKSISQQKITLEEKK
Sequence of UniProt P45395 (P45395 whole entry): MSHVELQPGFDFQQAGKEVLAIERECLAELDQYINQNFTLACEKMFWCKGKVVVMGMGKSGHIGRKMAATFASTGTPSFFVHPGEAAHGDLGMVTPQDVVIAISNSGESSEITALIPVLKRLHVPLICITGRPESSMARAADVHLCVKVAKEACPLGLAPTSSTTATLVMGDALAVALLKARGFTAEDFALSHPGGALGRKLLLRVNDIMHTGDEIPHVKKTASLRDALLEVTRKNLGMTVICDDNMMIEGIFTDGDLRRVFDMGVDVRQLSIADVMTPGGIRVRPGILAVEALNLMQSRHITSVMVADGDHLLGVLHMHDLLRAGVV
Sequence of UniProt P18392 (P18392 whole entry): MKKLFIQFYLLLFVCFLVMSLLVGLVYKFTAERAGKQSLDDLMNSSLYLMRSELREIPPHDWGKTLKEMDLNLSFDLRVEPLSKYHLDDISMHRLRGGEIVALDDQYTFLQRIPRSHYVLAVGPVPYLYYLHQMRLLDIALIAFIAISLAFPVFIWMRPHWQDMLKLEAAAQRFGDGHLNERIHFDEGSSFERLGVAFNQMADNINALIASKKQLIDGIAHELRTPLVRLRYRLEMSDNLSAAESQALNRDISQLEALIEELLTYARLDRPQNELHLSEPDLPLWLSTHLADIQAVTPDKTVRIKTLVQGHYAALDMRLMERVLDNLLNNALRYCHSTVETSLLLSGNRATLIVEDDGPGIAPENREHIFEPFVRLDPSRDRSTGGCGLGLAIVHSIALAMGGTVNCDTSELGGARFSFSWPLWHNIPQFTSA
Sequence of UniProt P76187 (P76187 whole entry): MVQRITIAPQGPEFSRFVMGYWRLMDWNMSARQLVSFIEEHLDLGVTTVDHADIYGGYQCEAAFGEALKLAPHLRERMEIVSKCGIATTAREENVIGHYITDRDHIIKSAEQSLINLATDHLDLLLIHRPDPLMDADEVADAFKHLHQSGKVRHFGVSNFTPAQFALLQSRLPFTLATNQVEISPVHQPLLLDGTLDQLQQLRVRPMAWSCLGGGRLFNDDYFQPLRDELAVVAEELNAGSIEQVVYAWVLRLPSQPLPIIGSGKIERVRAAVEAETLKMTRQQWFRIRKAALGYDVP
Sequence of UniProt P21693 (P21693 whole entry): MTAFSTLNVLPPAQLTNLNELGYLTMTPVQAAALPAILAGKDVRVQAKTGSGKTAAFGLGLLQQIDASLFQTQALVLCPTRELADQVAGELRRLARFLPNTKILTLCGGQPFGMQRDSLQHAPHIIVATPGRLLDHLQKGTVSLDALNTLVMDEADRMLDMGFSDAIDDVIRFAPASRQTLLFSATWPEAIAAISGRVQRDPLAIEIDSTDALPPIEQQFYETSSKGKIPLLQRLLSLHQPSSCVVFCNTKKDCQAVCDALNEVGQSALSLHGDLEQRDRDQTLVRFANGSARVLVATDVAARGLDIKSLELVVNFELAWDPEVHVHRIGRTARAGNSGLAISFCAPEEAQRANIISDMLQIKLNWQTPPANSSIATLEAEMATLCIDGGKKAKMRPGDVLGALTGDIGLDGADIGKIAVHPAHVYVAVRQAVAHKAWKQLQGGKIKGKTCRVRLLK

Compound in the assay: Nc1ncnc2c1ncn2[C@@H]1O[C@H](COP(=O)(O)OP(=O)(O)OP(=O)(O)O)[C@@H](O)[C@H]1O [adenosine 5'-triphosphate]
Description: log2 fold change of tryptic peptide abundance, ligand vs vehicle (limited proteolysis) (log2 ratio); higher = more trypsin-susceptible (destabilized). The following applies: ligand concentration: 5 mM; sample: E. coli desalted lysate; replicate design: treated before aliquoting. On the procedure:
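HT-PELSA: desalted E. coli K-12 BW25113 lysate (with 12 mM MgCl2) incubated with 5 mM ATP (pH 7) or water for 30 min at 25 C, then a 4 min trypsin pulse at 22 C. Peptides were quantified by DIA-MS (4 replicates). Value is the peptide log2 fold change (treated/control); negative = stabilized. Scale: negative = ligand-stabilized region.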
“UniProt P45395 (peptide sequence: LHVPLICITGRPESSMAR, peptide start residue: 122)”: the log2 fold change was 1.09. With “UniProt P15031 (peptide sequence: TVFSVEAEIHPEPVSGRPMCLMR, peptide start residue: 233)” the figure was 1.33; with “UniProt P0ACU0 (peptide sequence: LLTQDDTVNLSK, peptide start residue: 109)”, 0.555.

With “UniProt P0AEC3 (peptide sequence: FTQQGQVTVR, peptide start residue: 413)”, the log2 fold change is -2.53. Consider “UniProt P26365 (peptide sequence: SATGASVWVLSNR, peptide start residue: 277)”, for which the log2 fold change was -0.606.

As to “UniProt P18392 (peptide sequence: EHIFEPFVR, peptide start residue: 367)”, the log2 fold change was -1.71. “UniProt P76506 (peptide sequence: SDPLEGFNR, peptide start residue: 29)”: the log2 fold change was 0.294. In the case of “UniProt P76187 (peptide sequence: HFGVSNFTPAQFALLQSR, peptide start residue: 154)”, the log2 fold change is -0.944.

For “UniProt P78061 (peptide sequence: FCHVYHACK, peptide start residue: 441)”, the log2 fold change was -1.83. With “UniProt P21693 (peptide sequence: ELADQVAGELRR, peptide start residue: 82)” the figure was -1.53; with “UniProt P0ADV7 (peptide sequence: LKNEQPQIR, peptide start residue: 42)”, 0.525.
